This note sets out measurements from PubChem BioAssay (NCATS).

In assay [1] the target is ATP-dependent DNA helicase Q1 (Homo sapiens) (UniProt P46063). Description: qHTS Validation Assay for Inhibitors of RecQ-Like Dna Helicase 1 (RECQ1) (AID 2353). In outline: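 50 nM RECQ1T1 preincubated 15 min with compound in Tris pH 8.0 buffer with MgCl2, DTT, Tween-20 and 2.5 ug/ml poly(dI-dC); started with 200 nM TAMRA/BHQ-2 forked duplex and 2 mM ATP. Unwinding read as fluorescence (525/598 nm), two reads 2 h apart.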

Assay [2] concerns the target RecQ-like DNA helicase BLM (Homo sapiens) (UniProt P54132). Description: qHTS Validation Assay for Inhibitors of Bloom's syndrome helicase (BLM) (AID 2364). A digest of the protocol: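 BLM 50 nM in 25 mM Tris-HCl pH 8.0, 5 mM NaCl, 2 mM MgCl2, 1 mM DTT, 0.01% Tween-20, 2.5 ug/ml poly(dI-dC); 15 min cpd preinc, RT. Start: 200 nM forked DNA + 2 mM ATP (final). TAMRA read, 2 reads 2 h apart.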
A general note: In qHTS, concentration-response curves come from the screen itself.

Assay [3] is described as follows: Cytometric Cell-Based qHTS for Inhibitors of the mTORC1 Signaling Pathway in MEF (Tsc2-/-, p53-/-) Cells (AID 2660).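 Further: percent of cells above a phospho-rpS6 to PI ratio cutoff in each well; series mostly up to about 38 µM.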 In outline:
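Tsc2-/-, p53-/- MEFs (empty vector) exposed to compound 24 h at 37 C, fixed, stained with Alexa-488 anti-phospho-rpS6 Ser235/236 and propidium iodide. Acumen laser scanning; phospho-S6/PI ratio thresholded against 7.5 nM rapamycin, reported as % positive cells.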

A short description of assay [4]: High Content Imaging Cell-Based qHTS for Inhibitors of the mTORC1 Signaling Pathway in MEF (Tsc2-/-, p53-/-) Cells (AID 2666).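 Further: percent of cells scored positive for phospho-rpS6 Ser235/236 immunostaining by imaging.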 A digest of the protocol:
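Read-out: % positive cells per well, with thresholds from highest- and lowest-signal wells, based on phospho-rpS6 (Ser235/236) intensity normalized to Hoechst nuclear stain. Cells: Tsc2-/-, p53-/- MEFs carrying empty vector; compound 24 hrs, 37 degree Celsius.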

The nature of assay [5]: High Content Imaging Cell-Based qHTS for Inhibitors of the mTORC1 Signaling Pathway in MEF Cells (AID 2667). Further: potency means the concentration at half of the fitted maximal effect. A digest of the protocol:
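MEF (Tsc2-/-, p53-/-, WT Tsc2 re-expressed); cpd 24 h, 37 °C; PFA fix; Alexa-488 anti-p-rpS6 Ser235/236, PI, Hoechst; IN Cell imaging; Hoechst/Alexa-488 intensity ratio; % active cells, thresholds set from rapamycin and DMSO wells.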

Assay [6] in a line: Cytometry Cell-Based qHTS for Inhibitors of the mTORC1 Signaling Pathway in MEF cells (AID 2668). Further: potency means the concentration at half of the fitted maximal effect. A digest of the protocol:
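Phospho-rpS6 (Ser235/236) immunofluorescence over PI signal, scored as % positive cells using thresholds from 7.5 nM rapamycin and DMSO wells, after 24 h compound exposure of WT-Tsc2-rescued Tsc2-/-, p53-/- MEFs. PI cell count recorded for viability.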

The nature of assay [7]: Validation screen for small molecules that induce DNA re-replication in MCF 10A normal breast cells (AID 463097). Further: nearly all actives have a fitted effect of over 60% in size. Further: potency means the concentration at half of the fitted maximal effect. In outline:
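Read-out is Hoechst total nuclear intensity by fluorescence scanning imager, flagging increased high-DNA-content nuclei. Compounds were incubated with MCF 10A cells for 48 hr (37 C, 5% CO2) before 40 min staining.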

The target of assay [8] is Ubiquitin carboxyl-terminal hydrolase 2 (Homo sapiens) (UniProt O75604). Description: qHTS Validation Assay for Inhibitors of Ubiquitin-specific Protease USP2a Using CHOP2 as the Reporter (AID 463106). A digest of the protocol: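 USP2 core (10nM final) was preincubated with compound for 30min at RT in 20mM Tris-HCl pH 8.0, 2mM CaCl2, 2mM beta-mercaptoethanol, 0.05% CHAPS. Ub-CHOP2 and reporter substrate (25nM each) were added, and fluorescence (Ex 485/Em 531nm) was read after 60min.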

Assay [9] has as its target DNA polymerase III PolC-type (Bacillus subtilis (strain 168)) (UniProt P13267). Description: qHTS Validation Assay for the Inhibitors of DNA Replication in Gram-Positive Bacteria (AID 485295).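 Further: reconstituted holoenzyme with PolC plus beta clamp SSB and primase; PicoGreen fluorescence of double-stranded DNA made on primed circular M13 template; series mostly up to about 57 µM.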 A digest of the protocol: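 Double-stranded DNA product detected by PicoGreen fluorescence after EDTA quench. Compound incubated with B. subtilis holoenzyme (PolC, beta subunit, SSB, primase) before substrate addition; primed replication of M13Gori with dNTPs and NTPs at room temperature; DMSO defines 0% inhibition.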

For assay [10], the target named is Tumor susceptibility gene 101 protein (Homo sapiens) (UniProt Q99816). Description: qHTS Validation Assay for Iinhibitors of HIV-1 Budding by Blocking the Interaction of PTAP/TSG101 (AID 485342; calls by dose curve). A digest of the protocol:
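Fluorescence polarization of 50 nM FITC-PTAP peptide bound to 10 uM Tsg101 binding domain was read after 20 min room-temperature incubation with compounds, in 10 mM HEPES pH 7.5, 0.15 M NaCl, 0.01% Tween 20.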

Results filed as inconclusive are left out. Activity calls are given as the source filed them. Unless noted, the call rests on the fitted dose curve; in most records, active means well fitted curve in the direction sought with a large enough effect; inconclusive means small, poorly fitted or top-dose-only effect, or another doubt; inactive means no such curve, though single readings can be large; an effect the other way counts as inactive or inconclusive.

Ubiquitin carboxyl-terminal hydrolase 2 (Homo sapiens), sequence (O75604 whole entry, looked up): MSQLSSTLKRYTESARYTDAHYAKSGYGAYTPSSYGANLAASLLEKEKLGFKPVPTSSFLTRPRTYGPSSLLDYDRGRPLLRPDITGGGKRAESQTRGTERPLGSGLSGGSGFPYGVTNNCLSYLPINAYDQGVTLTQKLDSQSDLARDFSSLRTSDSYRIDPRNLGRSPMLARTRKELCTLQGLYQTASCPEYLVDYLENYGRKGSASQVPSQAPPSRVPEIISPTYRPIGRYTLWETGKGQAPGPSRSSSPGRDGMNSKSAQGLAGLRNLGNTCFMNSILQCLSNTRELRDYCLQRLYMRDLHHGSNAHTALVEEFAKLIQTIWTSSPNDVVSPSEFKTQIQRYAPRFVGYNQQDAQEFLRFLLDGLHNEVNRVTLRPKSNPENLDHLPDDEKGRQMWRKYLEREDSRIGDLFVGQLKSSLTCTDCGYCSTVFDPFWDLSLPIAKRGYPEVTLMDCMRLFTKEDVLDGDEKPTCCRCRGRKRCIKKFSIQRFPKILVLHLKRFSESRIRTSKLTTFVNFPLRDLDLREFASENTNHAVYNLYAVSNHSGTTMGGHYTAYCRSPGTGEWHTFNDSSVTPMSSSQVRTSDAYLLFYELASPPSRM
RecQ-like DNA helicase BLM (Homo sapiens), sequence (P54132 whole entry, looked up): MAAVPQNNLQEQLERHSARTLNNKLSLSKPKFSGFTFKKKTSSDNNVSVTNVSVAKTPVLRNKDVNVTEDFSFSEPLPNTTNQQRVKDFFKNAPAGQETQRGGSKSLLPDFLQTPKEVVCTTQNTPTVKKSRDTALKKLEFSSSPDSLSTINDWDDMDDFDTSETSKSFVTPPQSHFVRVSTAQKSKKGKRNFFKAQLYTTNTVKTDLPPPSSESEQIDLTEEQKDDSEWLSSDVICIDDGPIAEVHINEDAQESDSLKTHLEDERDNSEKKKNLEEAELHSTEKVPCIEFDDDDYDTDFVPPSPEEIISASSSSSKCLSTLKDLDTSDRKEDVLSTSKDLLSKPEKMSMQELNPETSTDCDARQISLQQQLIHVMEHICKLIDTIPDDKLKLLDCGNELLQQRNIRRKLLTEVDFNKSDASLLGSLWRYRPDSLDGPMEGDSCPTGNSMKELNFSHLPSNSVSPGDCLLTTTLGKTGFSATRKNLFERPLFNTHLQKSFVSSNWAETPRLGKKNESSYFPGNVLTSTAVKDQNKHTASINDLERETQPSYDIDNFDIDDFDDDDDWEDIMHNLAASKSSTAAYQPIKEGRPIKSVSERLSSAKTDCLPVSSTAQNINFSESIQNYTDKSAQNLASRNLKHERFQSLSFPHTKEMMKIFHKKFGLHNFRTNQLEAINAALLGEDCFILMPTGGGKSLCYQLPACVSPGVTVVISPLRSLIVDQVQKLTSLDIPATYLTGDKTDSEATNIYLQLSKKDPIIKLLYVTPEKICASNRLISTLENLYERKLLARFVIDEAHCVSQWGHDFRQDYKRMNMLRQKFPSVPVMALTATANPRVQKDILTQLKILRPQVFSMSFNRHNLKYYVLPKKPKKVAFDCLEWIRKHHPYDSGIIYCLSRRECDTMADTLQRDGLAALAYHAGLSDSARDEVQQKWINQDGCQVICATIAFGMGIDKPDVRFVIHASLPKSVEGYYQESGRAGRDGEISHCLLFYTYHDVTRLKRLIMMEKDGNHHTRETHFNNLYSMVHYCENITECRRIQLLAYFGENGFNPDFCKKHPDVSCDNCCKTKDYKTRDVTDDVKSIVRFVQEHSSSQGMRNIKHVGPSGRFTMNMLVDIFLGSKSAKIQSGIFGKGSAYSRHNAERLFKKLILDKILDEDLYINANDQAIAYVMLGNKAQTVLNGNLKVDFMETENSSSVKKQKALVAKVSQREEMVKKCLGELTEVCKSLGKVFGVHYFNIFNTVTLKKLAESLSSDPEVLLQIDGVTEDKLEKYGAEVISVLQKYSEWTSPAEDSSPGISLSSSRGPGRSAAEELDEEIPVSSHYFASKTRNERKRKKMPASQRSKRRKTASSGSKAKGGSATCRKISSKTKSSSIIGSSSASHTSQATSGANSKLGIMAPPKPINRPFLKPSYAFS
DNA polymerase III PolC-type (Bacillus subtilis (strain 168)), sequence (P13267 whole entry, looked up): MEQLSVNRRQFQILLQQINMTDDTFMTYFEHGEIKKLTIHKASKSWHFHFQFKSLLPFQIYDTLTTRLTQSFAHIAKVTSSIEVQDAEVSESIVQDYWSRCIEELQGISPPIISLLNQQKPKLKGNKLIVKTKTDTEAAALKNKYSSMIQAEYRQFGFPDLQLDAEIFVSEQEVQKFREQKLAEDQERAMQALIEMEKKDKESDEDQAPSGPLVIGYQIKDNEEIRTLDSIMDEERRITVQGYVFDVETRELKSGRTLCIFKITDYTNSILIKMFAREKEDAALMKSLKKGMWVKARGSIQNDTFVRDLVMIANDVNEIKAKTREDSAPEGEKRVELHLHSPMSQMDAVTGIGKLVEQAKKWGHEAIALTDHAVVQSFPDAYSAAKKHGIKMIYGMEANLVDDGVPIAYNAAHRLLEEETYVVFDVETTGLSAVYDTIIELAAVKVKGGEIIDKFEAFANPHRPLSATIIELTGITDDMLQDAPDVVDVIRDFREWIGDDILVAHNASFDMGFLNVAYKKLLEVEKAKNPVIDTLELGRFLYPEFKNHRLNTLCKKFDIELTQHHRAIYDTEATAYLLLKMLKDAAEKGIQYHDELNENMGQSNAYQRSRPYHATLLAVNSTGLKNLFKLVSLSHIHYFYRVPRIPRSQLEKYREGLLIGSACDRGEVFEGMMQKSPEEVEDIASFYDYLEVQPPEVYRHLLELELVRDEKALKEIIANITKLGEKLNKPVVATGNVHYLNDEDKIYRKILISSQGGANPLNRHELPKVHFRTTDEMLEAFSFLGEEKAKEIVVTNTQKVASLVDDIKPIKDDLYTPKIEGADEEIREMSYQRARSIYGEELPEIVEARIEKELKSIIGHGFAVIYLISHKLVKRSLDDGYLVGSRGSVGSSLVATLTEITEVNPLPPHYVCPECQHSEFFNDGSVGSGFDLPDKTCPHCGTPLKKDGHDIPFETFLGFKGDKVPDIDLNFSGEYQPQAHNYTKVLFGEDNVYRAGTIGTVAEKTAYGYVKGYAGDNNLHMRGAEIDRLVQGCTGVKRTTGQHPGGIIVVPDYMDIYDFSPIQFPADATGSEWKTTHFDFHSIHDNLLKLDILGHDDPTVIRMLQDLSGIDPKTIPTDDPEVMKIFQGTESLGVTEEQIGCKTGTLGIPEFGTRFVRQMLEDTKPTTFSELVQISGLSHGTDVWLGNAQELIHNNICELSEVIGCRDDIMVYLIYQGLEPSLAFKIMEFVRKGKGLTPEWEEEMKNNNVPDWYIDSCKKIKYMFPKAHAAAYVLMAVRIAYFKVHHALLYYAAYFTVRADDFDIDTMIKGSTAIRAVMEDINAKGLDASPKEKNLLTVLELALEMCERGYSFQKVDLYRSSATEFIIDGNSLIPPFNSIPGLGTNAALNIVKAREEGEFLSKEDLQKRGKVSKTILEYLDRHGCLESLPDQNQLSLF
ATP-dependent DNA helicase Q1 (Homo sapiens), sequence (P46063 whole entry, looked up): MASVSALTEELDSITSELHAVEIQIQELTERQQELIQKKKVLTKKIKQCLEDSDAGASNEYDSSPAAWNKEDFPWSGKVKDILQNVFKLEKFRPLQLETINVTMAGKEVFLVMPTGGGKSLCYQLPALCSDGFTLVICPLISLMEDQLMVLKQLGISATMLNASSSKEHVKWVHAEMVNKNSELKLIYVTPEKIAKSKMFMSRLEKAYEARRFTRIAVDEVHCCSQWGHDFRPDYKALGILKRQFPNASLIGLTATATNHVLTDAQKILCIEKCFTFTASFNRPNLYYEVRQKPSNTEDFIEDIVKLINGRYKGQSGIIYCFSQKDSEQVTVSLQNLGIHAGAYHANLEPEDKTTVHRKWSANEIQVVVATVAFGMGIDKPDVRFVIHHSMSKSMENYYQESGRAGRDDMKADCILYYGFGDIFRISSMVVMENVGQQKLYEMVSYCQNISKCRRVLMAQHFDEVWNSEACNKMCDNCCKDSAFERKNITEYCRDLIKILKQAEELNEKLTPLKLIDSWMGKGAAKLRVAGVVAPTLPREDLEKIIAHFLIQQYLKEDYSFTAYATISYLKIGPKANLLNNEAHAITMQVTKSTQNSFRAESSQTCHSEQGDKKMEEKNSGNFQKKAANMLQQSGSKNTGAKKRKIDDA
Tumor susceptibility gene 101 protein (Homo sapiens), sequence (Q99816 whole entry, looked up, the tested form may be a part): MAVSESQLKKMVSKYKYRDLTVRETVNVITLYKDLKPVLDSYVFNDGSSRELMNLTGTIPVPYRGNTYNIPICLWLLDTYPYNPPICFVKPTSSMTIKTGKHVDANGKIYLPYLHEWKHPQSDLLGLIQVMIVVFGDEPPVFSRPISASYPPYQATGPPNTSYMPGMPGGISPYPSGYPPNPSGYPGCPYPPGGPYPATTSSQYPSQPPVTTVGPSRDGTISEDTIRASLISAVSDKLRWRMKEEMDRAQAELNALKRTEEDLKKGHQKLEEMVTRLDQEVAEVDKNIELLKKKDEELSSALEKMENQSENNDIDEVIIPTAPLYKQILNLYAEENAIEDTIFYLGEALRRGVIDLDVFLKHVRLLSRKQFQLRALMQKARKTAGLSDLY

As to `O=C(c1ccc(F)cc1)C1CCN(CCn2c(=O)[nH]c3ccccc3c2=O)CC1`, the Potency entry in assay [1], in [2], in [4], in [5], in assay [6] and in assay [7] was “inactive” each time. In addition, the Potency result in assay [8] and in [9] was “inactive” in each case. In addition, the outcome in assay [3] and in assay [10] was inactive.
As for `CC1COc2c(N3CCN(C)CC3)c(F)cc3c(=O)c(C(=O)O)cn1c23` (configuration not stated), the Potency result in [1], in [2], in assay [4], in [5], in assay [6] and in [7] was “inactive” throughout. Besides, the Potency entry in [8] was “inactive”. The compound was called inactive in assay [3] and in assay [10].
`CN(C)CCOC(c1ccccc1)c1ccccc1`: the Potency result in assay [1], in assay [2], in assay [4], in assay [5], in [7] and in assay [8] was “inactive” in each case. Besides, the compound was called inactive in assay [3] and in [10].
`CC[N+](CC)(CC)CCOc1cccc(OCC[N+](CC)(CC)CC)c1OCC[N+](CC)(CC)CC`: the Potency result in assay [1], in assay [2], in assay [4], in [5], in assay [6] and in assay [7] was “inactive” throughout. Besides, the Potency result in assay [8] was “inactive”. Moreover, the result in assay [3] and in assay [10] was inactive.
With `Nc1c2c(nc3ccccc13)CCCC2`, the Potency entry in assay [1], in assay [2], in assay [4], in assay [5], in [6] and in assay [7] was “inactive” each time. Also, the Potency entry in assay [8] and in assay [9] was “inactive” each time. Besides, the call in [3] and in [10] was inactive.
In the case of `NC(=O)OCC(COC(N)=O)c1ccccc1`, the Potency entry in [1], in assay [2], in assay [4], in [5], in assay [6] and in assay [7] was “inactive” in each case. For the same compound, the Potency entry in [8] and in assay [9] was “inactive” throughout. For the same compound, the compound was classed as inactive in assay [3] and in assay [10].
`CC(C)C(=O)Nc1ccc([N+](=O)[O-])c(C(F)(F)F)c1`: the Potency result in [1], in [2], in [4], in assay [5], in assay [6] and in assay [7] was “inactive” throughout. Further, the Potency entry in assay [8] and in assay [9] was “inactive” throughout. Moreover, the compound was classed as inactive in assay [3] and in assay [10].
`CC(C(=O)O)c1cccc(C(=O)c2ccccc2)c1` (configuration not stated): the Potency entry in [1], in [2], in [4], in assay [5], in assay [6] and in [7] was “inactive” in each case. Also, in assay [8], the Potency result was “inactive”. Also, the compound was classed as inactive in [3] and in assay [10].
On to `COc1cc2nc(N3CCN(C(=O)C4COc5ccccc5O4)CC3)nc(N)c2cc1OC` (configuration not stated), for which the Potency entry in [1], in assay [2], in assay [4], in assay [8] and in assay [9] was “inactive” throughout. Also, the call in assay [3] and in assay [10] was inactive. Moreover, the Potency in assay [6] is 11.7 µM (active).
Take `O=C1N(c2ccccc2)c2ccccc2C1(Cc1ccncc1)Cc1ccncc1`: the Potency result in [1], in assay [2], in assay [4], in [5], in assay [6] and in assay [7] was “inactive” each time. In addition, the Potency result in [8] and in [9] was “inactive” in each case. The compound was classed as inactive in [3] and in assay [10].
Take `O=C(Nc1ccc([N+](=O)[O-])cc1Cl)c1cc(Cl)ccc1O`: the Potency result in assay [1], in assay [4], in assay [8] and in assay [9] was “inactive” in each case. In addition, the result in [3] and in assay [10] was inactive. Also, the figures for the Potency in assay [5], in [6] and in assay [7] were 2.07 µM (active), 1.17 µM (active) and 0.316 µM (active), respectively.
`NC(CO)C(=O)NNCc1ccc(O)c(O)c1O` (configuration not stated): the Potency result in assay [1], in assay [2], in assay [4], in assay [7], in [8] and in assay [9] was “inactive” throughout. Further, the result in assay [3] and in assay [10] was inactive.
Regarding `OCCN1CCN(CCCN2c3ccccc3Sc3ccc(C(F)(F)F)cc32)CC1`, the Potency entry in assay [1], in assay [2], in assay [8] and in assay [9] was “inactive” in each case. Besides, the result in assay [10] was inactive.
As to `O=C(C1CCCCC1)N1CC(=O)N2CCc3ccccc3C2C1` (configuration not stated), the Potency entry in assay [1], in assay [4], in assay [5], in assay [6], in [7] and in assay [8] was “inactive” throughout. In addition, the Potency entry in assay [9] was “inactive”. The compound was classed as inactive in assay [3] and in [10].
Regarding `CN1C(C(=O)Nc2ccccn2)=C(O)c2ccccc2S1(=O)=O`, the Potency entry in [1], in [4], in assay [5], in [6], in [7] and in assay [8] was “inactive” each time. Besides, the outcome in [3] and in assay [10] was inactive.
For `Clc1ccc2c(c1)C(N1CCNCC1)=Nc1ccccc1O2`, the Potency result in assay [1], in assay [2], in assay [4], in assay [7] and in assay [8] was “inactive” each time. Besides, the compound was called inactive in assay [10].
In the case of `COc1nc(C)nc(Cl)c1NC1=NCCN1`, the Potency result in [1], in assay [4], in assay [5], in [6], in [7] and in assay [8] was “inactive” each time. Also, in assay [9], the Potency entry was “inactive”. Moreover, the outcome in assay [3] and in [10] was inactive.
As to `O=c1c(-c2ccc(O)cc2)coc2cc(O)cc(O)c12`, the Potency result in assay [1], in assay [4], in assay [5], in assay [6], in [7] and in assay [8] was “inactive” each time. The Potency result in [9] was “inactive”. Besides, the result in assay [3] and in [10] was inactive.
Regarding `COc1ccccc1N1CCN(CC(O)COc2cccc3ccccc23)CC1` (configuration not stated), the Potency entry in assay [1], in assay [2], in assay [4], in assay [8] and in [9] was “inactive” in each case. In addition, in [10], the result was inactive.
For the compound `CNCCCC12CCC(c3ccccc31)c1ccccc12`, the Potency result in [1], in assay [2], in [4], in assay [7], in assay [8] and in assay [9] was “inactive” in each case. In addition, the Potency in assay [5] was 0.521 µM (active). The call in assay [10] was inactive.
With `CCc1cccc2c3c([nH]c12)C(CC)(CC(=O)O)OCC3` (configuration not stated), the Potency result in assay [1], in assay [4], in [5], in [6], in assay [7] and in assay [8] was “inactive” in each case. The compound was classed as inactive in assay [3] and in assay [10].
Regarding `CN1CCN2c3ccccc3Cc3ccccc3C2C1` (configuration not stated), the Potency entry in [1], in assay [4], in assay [5], in assay [6], in [7] and in assay [8] was “inactive” in each case. Moreover, the Potency result in assay [9] was “inactive”. Also, the compound was classed as inactive in assay [3] and in [10].
